The full list was thinned out, with hits kept by preference.
TDP1 cell noCPT: qHTS for Inhibitors of human tyrosyl-DNA phosphodiesterase 1 (TDP1): qHTS in cells in absence of CPT. hit rate 15% among 420,000. AID 686978, 2013. Potency, µM (highest dose often 46.2 µM), for inactives: at the highest dose activity change, negative = growth inhibition, actives largely listed as inhibitors. DT40 Tdp1-/- hTDP1 cells, no CPT, ATP luminescence, 48 h; also: potency is read from the fitted curve at half-maximal effect; nearly all actives have a fitted effect of over 55% in size
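Seeded 400 DT40-hTDP1 cells/well (vehicle DMSO, no 20 nM CPT); pinned compounds; ≥48 hr at 37 °C; CellTiter-Glo luminescence as viability measure.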
TDP1 cell CPT: DT40-hTDP1 cell growth loss with CPT | chicken DT40 Tdp1-/-;hTDP1 cells + 20 nM CPT, ATP luminescence, 48 h | Potency, µM (doses to about 46.2 µM), inactives show at the top dose activity change, negative = growth inhibition, actives largely listed as inhibitors | hit rate 12% among 420,000; also: potency is read from the fitted curve at half-maximal effect; nearly all actives have a fitted effect of over 55% in size
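Chicken DT40 Tdp1-/- cells stably complemented with human TDP1 were seeded at 400 cells/well in medium containing 20 nM camptothecin, exposed to pin-transferred compounds, and grown at 37 °C for at least 48 hr. Viability was read as ATP luminescence.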
ALOX12 inh: blocks human arachidonate 12S-lipoxygenase. purified 12hLO, xylenol orange hydroperoxide absorbance. hit rate 1.1% among 580,000. AID 1671190. Potency, µM (titrated, usually from 108 µM), inactives show at the top dose activity change, negative = inhibition, actives largely listed as inhibitors; also: potency is read from the fitted curve at half-maximal effect
Target sequence (P18054 whole entry, looked up): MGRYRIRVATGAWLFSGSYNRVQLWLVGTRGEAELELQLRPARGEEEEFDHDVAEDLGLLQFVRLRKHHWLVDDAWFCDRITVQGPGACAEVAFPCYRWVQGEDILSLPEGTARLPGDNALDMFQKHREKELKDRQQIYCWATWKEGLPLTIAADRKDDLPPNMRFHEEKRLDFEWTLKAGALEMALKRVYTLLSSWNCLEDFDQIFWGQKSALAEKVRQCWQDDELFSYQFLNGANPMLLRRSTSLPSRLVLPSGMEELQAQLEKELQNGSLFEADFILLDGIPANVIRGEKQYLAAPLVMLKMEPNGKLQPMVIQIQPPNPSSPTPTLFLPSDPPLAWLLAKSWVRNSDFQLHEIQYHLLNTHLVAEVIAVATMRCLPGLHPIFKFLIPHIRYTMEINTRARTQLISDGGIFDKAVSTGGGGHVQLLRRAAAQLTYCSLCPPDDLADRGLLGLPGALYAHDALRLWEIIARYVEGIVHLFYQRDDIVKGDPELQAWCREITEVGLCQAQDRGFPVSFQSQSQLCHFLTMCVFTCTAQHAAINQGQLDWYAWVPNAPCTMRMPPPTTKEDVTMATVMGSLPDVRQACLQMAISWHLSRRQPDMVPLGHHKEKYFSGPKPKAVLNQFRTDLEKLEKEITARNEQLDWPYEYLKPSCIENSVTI
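Purified human 12hLO at 150 nM in 25 mM Hepes, 0.01% Triton X-100, pH 7.0, preincubated 15 min at room temperature with compound. Reaction started with 40 uM arachidonic acid, 30 min at room temperature. Hydroperoxide measured by Fe-xylenol orange, 573/405 nm absorbance ratio.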
HT1080-NT tox: kills 2HG-producing HT-1080-NT fibrosarcoma cells. HT-1080-NT fibrosarcoma viability, CellTiter-Glo ATP luminescence, 48 h. Potency, µM (titrated, usually from 46.1 µM), inactives show top-dose activity, negative = less viability, most hits filed as cytotoxic. hit rate 1.6% among 360,000;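 also: NT is the 2HG producing partner of a matched IDH1 knockdown line; potency is read from the fitted curve at half-maximal effect; 0% = DMSO-treated cells and -100% = media-only wells without cells; nearly all actives have a fitted effect of over 55% in size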
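Read-out is CellTiter-Glo luminescence after 10 minutes at room temperature, following 48 hours' compound treatment of HT-1080-NT cells (750 cells/well, RPMI, 5% FBS, 37 degrees C).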
IL1B secr inh: inflammasome signaling inhibition, IL-1 beta readout | THP-1 LPS/ATP IL-1B secretion, AlphaLISA, 16 h; active compounds read low | activity change, % at 57.5 µM | hit rate 4.7% among 360,000; in the data active = activity change below about -50%; inconclusive = mostly about -30% to -49%
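THP-1 cells pretreated 1 hr with compounds (up to 57.5 uM final), then stimulated with LPS (250 ng/mL final) plus ATP (1.25 mM final); secreted IL-1B measured by AlphaLISA after 16 hr, decreased signal indicating inhibition.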
HT1080 IDH1KD tx: HT-1080 IDH1 knockdown cell toxicity (counter line) | HT-1080 IDH1 knockdown viability, ATP luminescence, 48 h | Potency, µM (doses to about 46.1 µM), for inactives: top-dose activity, negative = toxicity, actives largely listed as cytotoxic | AID 686971 | hit rate 2% among 360,000;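 also: potency is read from the fitted curve at half-maximal effect; 0% = DMSO wells and -100% = cell-free medium wells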
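After a 2 h attachment period, IDH1KD HT-1080 cells took pin-transferred compound for 48 h at 37 °C; ATP-based luminescence after 10 min room-temperature reagent incubation reported viability.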
* marks the source's active call; other numbers are inactive results; ? = inconclusive; · = no result given; [ ] = another dose, or the depositor's remark. Unless noted, calls follow the shape of the dose curve; as a rule, active = well fitted curve in the direction sought with a large enough effect; inconclusive = small, poorly fitted or top-dose-only effect, or another doubt; inactive = no such curve, though single readings can be large; an effect the other way counts as inactive or inconclusive. Unless noted, % is scaled to controls: 0 for no effect and ±100 for the full control effect.

SMILES	TDP1 cell noCPT	TDP1 cell CPT	ALOX12 inh	HT1080-NT tox	IL1B secr inh	HT1080 IDH1KD tx
Cc1ccccc1Nc1nc(N)nc(CSc2nc3ccccc3s2)n1	?	?	-1%	7%	-9	6%
CC(C)NC(=O)C1(C)CCN1C(=O)C1(c2ccccc2)CC1 (stereo not drawn)	-24%	?	10%	27%	26	10%
CCOc1ccc(Nc2nc(N)c([N+](=O)[O-])c(N3CCN(CC)CC3)n2)cc1	-18%	?	?	-24%	-26	-13%
CC(=O)NC1=NN(C(C)=O)C(C)(c2ccc(Br)cc2)S1 (stereo not drawn)	?	-20%	1%	?	45	18µM*
Cc1ccc(CSC(Nc2ccc(F)cc2)=C(C#N)C#N)cc1	3.3µM*	3.7µM*	?	?	-57*	?
Nc1cc(S(=O)(=O)Nc2ccccc2Cl)ccc1N1CCOCC1	?	?	-1%	-7%	11	1%
CSc1ccc(C(C)NC(=O)Cc2ccccc2C)cc1 (stereo not drawn)	·	·	16%	·	·	·
Cc1ccccc1C(=O)N1CCC(C(=O)Nc2ccc(C(C)C)cc2)CC1	5.2µM*	7.3µM*	2%	0%	42	-13%
c1ccc(-c2cc3ccccc3nc2N2CCCC2)cc1	?	1%	0%	-14%	40	-21%
CCCC[C@@H]1CNCCN1CC1(c2ccccc2)CC1	12µM*	12µM*	16%	-13%	?	-2%
CCOC(=O)c1sc(NCCCOC)nc1C(F)(F)F	·	·	9%	·	·	·
O=C(c1ccco1)N1CCC[C@H]1c1nc(-c2ccc(F)cc2)no1	·	·	11%	·	·	·
O=C(CCCn1cncn1)N[C@H]1CCOC[C@H]1C1CCOCC1	·	·	3%	·	·	·
CCC(C)c1ccc(OCC(=O)Nc2cccc(-c3nc4ncccc4o3)c2)cc1 (stereo not drawn)	16µM*	-89%	1%	·	·	·
COc1ccc(C2c3c(-c4ccccc4O)n[nH]c3C(=O)N2CCO)cc1OC (stereo not drawn)	·	·	22%	·	·	·
O=C(c1ccccc1)N1CCC(c2nn(-c3ccc(F)cc3)c(=O)[nH]2)CC1	·	·	35%	·	·	·
CCN(CC)C(=O)C1=C(C)N(CCC2=CCCCC2)C(=O)C(CC(=O)NCc2cccc3ccccc23)C1 (stereo not drawn)	?	16µM*	?	?	-57*	?
CCc1nc(N2CCCCC2)c2oc3ccccc3c2n1	?	?	-13%	?	-8	?
Cc1ncoc1C(=O)N1CCN(C(=O)N2CC3CC(C2)[C@H]2CCCC(=O)N2C3)CC1 (stereo partly drawn)	·	·	36%	·	·	·
O=C(NCc1ccc(Cl)cc1Cl)C1CCN(S(=O)(=O)c2ccc3c(c2)OCCCO3)CC1	?	21µM*	-15%	0%	-6	-21%
COc1ccc(C(=O)CC2(O)C(=O)Nc3c(Cl)ccc(Cl)c32)cc1 (stereo not drawn)	·	·	-35%[57.4 µM]	·	·	·
Cc1ccc(CNC(=O)c2cc3c(C)nc4ccccc4c3o2)cc1	7.3µM*	9.2µM*	-19%	4%	13	-1%
COc1ccc(-c2cccc(C3CC=CC4C3C(=O)N(Cc3ccccc3)C4c3ccc(C(F)(F)F)cc3)c2)cc1 (stereo not drawn)	15µM*	?	0%	-3%	48	-15%
COC(=O)c1ccc2nc(CO[C@H]3CN(Cc4ccc5c(c4)OCO5)C[C@H]3F)[nH]c2c1	·	·	26%[176 µM]	·	·	·
COc1ccc(S(=O)(=O)Nc2cc(-c3c(O)ccc4ccccc34)c(O)c3ccccc23)cc1	·	·	8.6µM*	·	·	·
SMILES	TDP1 cell noCPT	TDP1 cell CPT	ALOX12 inh	HT1080-NT tox	IL1B secr inh	HT1080 IDH1KD tx
Cc1cc2nnc(SCC(=O)NCc3ccco3)n2c2ccccc12	4.6µM*	4.6µM*	32%	?	-24	?
CCN(CC)c1sc(S(=O)(=O)c2ccccc2)nc1S(=O)(=O)c1ccc(C)cc1	15µM*	?	-25%	·	·	·
CC1=C[C@@H](CNC(=O)C2CCCCC2)[C@H](C(C)C)C[C@H]1CC(=O)N1CCN(c2ccccn2)CC1	·	·	10%	·	·	·
CCN1C(=O)[C@@H]2[C@@H](c3ccc(-c4ccc(Cl)c(Cl)c4)cc3)N3CCCC[C@@]3(C(=O)OC)[C@@H]2C1=O	16µM*	18µM*	5%	10%	-3	3%
Cc1cccc(N2CCN(C(=O)CNC(=O)C3CCCCC3)CC2)c1C	?	18µM*	-16%	-20%	3	?
O=C(CCc1ncc(-c2ccccc2)o1)NC(C1CC1)C1CC1	·	·	100%	·	·	·
COc1ccc(-c2nnc(SCC(=O)Nc3ccc(C)cc3C)[nH]c2=O)cc1	·	·	3%	·	·	·
CS(=O)(=O)c1cc(C(=O)NCCc2cccs2)ccc1Cl	·	·	25%	·	·	·
CN(C)c1ccc(CN2CCn3c(nnc3-c3ccccc3)C2)cc1	·	·	2%[6.33 µM]	·	·	·
Cc1ccc(C(=O)N2CCC3(CC2)CC(N(Cc2ccc(F)cc2)C2CC2)CCO3)cc1 (stereo not drawn)	·	·	-6%	·	·	·
COc1ccc([C@H]2C[C@H](O)[C@@H](n3cc(-c4ccc(F)cc4)nn3)CN2Cc2cccs2)cc1	5.2µM*	5.2µM*	?	2.9µM*	-61*	4.6µM*
O=C(N/N=C/C=C\c1ccco1)c1ccccn1	16µM*	9.2µM*	0%	?	-5	-20%
COC(=O)c1ccc(NC(=O)CSc2nc3ncccc3[nH]2)cc1	21µM*	-21%	0%	-2%	22	-5%
CCOc1ccc(NC(=O)COC(=O)C2CC2C)cc1 (stereo not drawn)	18µM*	?	1%	10%	9	12%
Cc1cnc(CC2CCN(C(=O)C(C)C)C2)n1C1CC1 (stereo not drawn)	·	·	20%	·	·	·
CCN(C(=O)COC(=O)c1cc2ccccc2oc1=O)c1ccccc1	·	·	0%	·	·	·
CC1=C(C(=O)OCc2ccccc2)C(c2ccccc2OC(F)F)NC(=O)N1 (stereo not drawn)	?	29µM*	-5%	-11%	-7	?
CS(=O)(=O)Nc1ccccc1CNC(=O)C1CCC1	·	·	5%	·	·	·
Cc1ccc(-c2cc(C(F)F)n3ncc(C(=O)N4CCN5CCCC5C4)c3n2)cc1 (stereo not drawn)	?	15µM*	4%	-9%	?	-7%
